# Source: PubChem BioAssay (NMMLSC)
# Only some compounds are listed: those with a hit (about 1.8% of all), similar ones and a draw of the others.
# Myeloid diff MLP: myeloid differentiation induction; ER-HoxA9 myeloid progenitors, lysozyme-GFP differentiation, flow cytometry; calls only at 10 µM; 360,000 tested, 1% active;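 active = normalized GFP-positive differentiation at or above the plate's own cutoff, the solvent-only control mean plus 3 SD; inconclusive = no clear call, values can overlap the other calls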;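 note: cells exposed to compound for four days before flow analysis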
# ABCB6 inh 2: inhibitors of human ABC transporter ABCB6; K562-ABCB6 porphyrin accumulation, flow cytometry, 1 h; active compounds read low; 360,000 tested, 0.19% active; fluorescence ratio to DMSO, % at 10 µM; Q9NP58;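 active = fluorescence ratio to DMSO below 75%, the collection mean minus 3 SD; inconclusive = too few cells collected in the well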;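 note: signal is porphyrin accumulated inside mitochondria; lower ratio means ABCB6 inhibition with less porphyrin fluorescence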
# Target sequence (Q9NP58 whole entry, looked up): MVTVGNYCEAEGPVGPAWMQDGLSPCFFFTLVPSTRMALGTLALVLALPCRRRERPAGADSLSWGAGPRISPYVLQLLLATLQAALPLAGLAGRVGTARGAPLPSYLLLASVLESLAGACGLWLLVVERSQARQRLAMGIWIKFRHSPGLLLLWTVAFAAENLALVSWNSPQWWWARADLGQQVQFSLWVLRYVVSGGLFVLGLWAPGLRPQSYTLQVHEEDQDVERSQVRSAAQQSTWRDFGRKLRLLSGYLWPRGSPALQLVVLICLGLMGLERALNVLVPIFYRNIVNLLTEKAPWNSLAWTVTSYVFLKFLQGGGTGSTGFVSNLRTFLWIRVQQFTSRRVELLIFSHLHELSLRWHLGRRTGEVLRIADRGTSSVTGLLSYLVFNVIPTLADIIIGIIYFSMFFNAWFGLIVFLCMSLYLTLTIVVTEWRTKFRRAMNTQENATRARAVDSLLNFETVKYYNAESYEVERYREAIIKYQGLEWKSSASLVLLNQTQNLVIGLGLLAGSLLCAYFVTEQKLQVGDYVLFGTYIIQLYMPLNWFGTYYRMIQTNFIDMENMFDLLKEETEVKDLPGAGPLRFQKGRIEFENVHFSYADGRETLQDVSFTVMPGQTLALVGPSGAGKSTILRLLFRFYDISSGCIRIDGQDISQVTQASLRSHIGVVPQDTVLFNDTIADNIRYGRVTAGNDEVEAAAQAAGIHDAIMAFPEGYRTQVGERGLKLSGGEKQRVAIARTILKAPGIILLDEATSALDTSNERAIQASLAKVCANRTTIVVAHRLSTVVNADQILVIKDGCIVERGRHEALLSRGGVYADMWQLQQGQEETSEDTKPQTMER
# Granule exo inh: lytic granule exocytosis inhibition; TALL-104 LAMP-1 surface exposure, flow cytometry; cells stimulated with thapsigargin and PMA; inhibition, % at 10 µM; 360,000 tested, 0.66% active; AID 651702;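 active = inhibition above about 55%, limit read from the data; inconclusive = no clear call, values can overlap the other calls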
# Myeloid diff CP1: myeloid differentiation induction. shares compounds with Myeloid diff MLP. ER-HoxA9 myeloid progenitors, GFP/Mac1 double-positive flow. calls only. 2,300 tested, 2% active;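 active = share of green or green-and-red cells above 9 and 9% in run 1 or 4 and 3% in run 2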
# GFP autofluor: counter-screen for myeloid differentiation promoters: compound fluorescence | shares compounds with Myeloid diff MLP | ER-HoxA9 myeloid progenitors, no estrogen, GFP autofluorescence flow cytometry; vehicle wells 0%, positive control 100% | fluorescence response, % (concentration not given with the values) | 2,300 tested, 7.4% active | AID 651707;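 active = over 5% cells positive for green fluorescent reporter, or over 2% positive for both it and APC stain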
# A number is an active result; n = inactive; u = inconclusive; x = no result given; + = active, no number.
SMILES,Myeloid diff MLP,ABCB6 inh 2,Granule exo inh,Myeloid diff CP1,GFP autofluor
CC1(C(=O)NS(=O)(=O)c2ccccc2)CCN1C(=O)CC1CCCCC1 (stereo unspecified),n,n,n,x,x
O=C(O)c1ccc(-c2ccc(O)c(F)c2)cc1,n,n,n,n,n
COc1ccc(OCC(=O)NC(=S)Nc2ccc3c4c(cccc24)CC3)cc1,n,n,n,x,x
COc1ccccc1-c1ccc2c(c1)C(C)(Cc1cc(Cl)ccc1C(F)(F)F)C(=O)N2 (stereo unspecified),n,n,n,x,x
Cc1ccc(S(=O)(=O)Nc2ccccc2C(=O)N2CCCCC2)cc1,n,n,n,x,x
C[C@@H]1CN([C@@H](C)CO)C(=O)CCCn2nncc2CO[C@H]1CN(C)C(=O)c1ccc2ccn(C)c2c1,n,n,n,x,x
COc1ccc(S(=O)(=O)NCC2CCCO2)cc1Cl (stereo unspecified),n,n,n,x,x
Cc1nc(SCC(=O)N(C)C2(C#N)CCCCC2)c2ccccc2n1,n,n,n,n,n
CC(C)N(C(=O)CN(C#N)c1nc(N(C)C)nc(N(C)C)n1)c1ccccc1,n,n,n,n,n
CCOC(=O)c1cc(-c2ccccc2)sc1NC(=S)Nc1cc(C)ccn1,+,n,n,n,n
CCCCOc1ccc(N2C(=O)C(C)CNC2=S)cc1 (stereo unspecified),n,n,n,x,x
Cc1cc(F)ccc1C(O)c1ncc(-c2ccc3ccccc3c2)[nH]1 (stereo unspecified),u,n,n,x,x
N#CCCN1CCN(S(=O)(=O)c2ccc(C#N)cc2)CC1,n,n,n,n,n
COC(=O)[C@@H](NC(=O)NCCC1=CCCCC1)C(C)C,n,n,n,x,x
COc1ccc(/C=C/C(=O)NC2CCCCCCC2)cc1S(=O)(=O)N1CCOCC1,n,n,n,n,n
COc1cccc(CNS(=O)(=O)c2ccccc2Br)c1OC,n,n,n,n,n
COc1ccc(-c2nnc(SCC(=O)Nc3cc(C)on3)n2C)cc1OC,+,n,n,n,n
CC(=O)Nc1ccc(NC(=O)CSc2ccc(-c3cccnc3)nn2)cc1,n,n,n,x,x
CC(=O)c1ccc(N2Cc3ccccc3/C2=N\C(=O)Nc2ccc(Cl)cc2)cc1,n,n,n,n,n
N=C1SCC(=O)N1c1ccccc1Cl,n,n,n,x,x
O=C(Nc1cccc(S(=O)(=O)N2CCCCC2)c1)C1CC(=O)N(c2ccc3c(c2)OCCO3)C1 (stereo unspecified),n,n,n,x,x
Cc1cccc(C)c1NC(=O)CN(c1c(C)cccc1C)S(C)(=O)=O,n,n,n,x,x
Clc1ccc2nc(-c3ccc4c(c3)OCO4)cn2c1,n,n,n,n,n
O=C1c2cccc3c(N4CCCCC4)ccc(c23)C(=O)N1CCO,n,n,n,x,x
Cc1ccc(NC(=S)Nc2cccc3cnccc23)cc1C,n,n,55.8,n,n
SMILES,Myeloid diff MLP,ABCB6 inh 2,Granule exo inh,Myeloid diff CP1,GFP autofluor
COc1cccc(-c2csc(NC(=O)Oc3ccccc3)n2)c1,n,n,n,n,n
CC[N+]1(CC)CC2=Cc3c(ccc4ccccc34)CC2C1 (stereo unspecified),+,n,n,n,n
CC1CCN(CC2C(=O)O[C@@H]3C[C@@]4(C)CCC[C@H](C)C4=C[C@H]23)CC(C)(C)C1 (stereo partly specified),n,n,n,n,n
CC(C)(C)NC(=S)N1CCC(C(=O)c2ccc(Cl)cc2)CC1,n,n,n,x,x
O=c1c2c(nc3nc(CCc4ccccc4)[nH]n13)CCC2,+,n,n,n,n
Brc1cccc(-c2cnco2)c1,n,n,n,x,x
COC(=O)c1ccc(OC)cc1OCC(=O)N1CCN(c2ccc(F)cc2)CC1,n,n,n,x,x
CN1C(=O)c2ccc(N3CCCC3)cc2C1=O,n,n,n,x,x
O=S(=O)(c1ccc(Cl)c(NC(=S)Nc2ccccc2N2CCOCC2)c1)N1CCOCC1,n,n,n,x,x
O=C(O)C1C2C=CC(O2)C1C(=O)Nc1ccc(S(=O)(=O)N2CCc3ccccc32)cc1 (stereo unspecified),n,n,n,x,x
CCn1cc(C(=O)NCCCOC(C)C)c(=O)c2cc(S(=O)(=O)N3CCOCC3)ccc21,n,n,n,x,x
CC1CC(C)CN(CCCNC(=O)C2CCC(=O)N2C2CCCC2)C1 (stereo unspecified),n,n,n,n,n
S=C(Cc1ccccc1)Nc1ccccc1,n,n,n,x,x
COc1cccc(/C=N/NC(=O)c2cc(-c3cccn3C)n[nH]2)c1O,n,n,n,n,n
O=C(Nc1ccccn1)c1ccc([N+](=O)[O-])o1,n,n,n,x,x
C#CCOCCOCCOCCNc1nc(N2CCN(C(=O)[C@H]([C@@H](C)CC)n3cc([C@@H](N)CO)nn3)CC2)nc(N2CCN(C(=O)[C@H](Cc3ccc(O)cc3)n3cc([C@@H](N)C(C)CC)nn3)CC2)n1 (stereo partly specified),n,n,n,n,n
COc1ccc(C2C(Oc3ccccc3C)C(=O)N2Cc2ccc(F)cc2)cc1OC (stereo unspecified),n,n,n,n,n
COc1ccc(CNCCC2(Cc3ccccc3)CC(C)N(C)CC2C)cc1OC (stereo unspecified),n,n,n,x,x
CC(C)CN1C(=O)C(=O)N(CC(=O)c2ccc3c(c2)CCCC3)C1=O,n,n,n,x,x
C[C@@H](c1ccccc1)N1C[C@@H](COCc2ccccc2)Oc2cc(N3CC[C@@H](O)C3)ccc2S1(=O)=O,n,n,n,x,x
CCCCC(CCC(=O)Nc1cccc([N+](=O)[O-])c1)C(=O)O (stereo unspecified),n,n,n,x,x
COc1cc(COCC(O)CN2CCN(CCN3C(=O)c4cccc5cccc(c45)C3=O)CC2)cc(OC)c1OC (stereo unspecified),+,n,n,n,n
CCOc1ccc(N(CC(=O)Nc2cc(Cl)ccc2C)S(C)(=O)=O)cc1,+,n,n,n,n
CN(C)CC1CC/C(=C\c2ccc(O)cc2)C1=O (stereo unspecified),u,n,n,x,x
Cc1nn(-c2ccccc2)c(Cl)c1/C=N/NC(=O)c1cccc(S(=O)(=O)N2CCCC2)c1,n,n,n,x,x
CN(C)c1ccc(C(=O)c2ccc(O)cc2O)cc1,n,n,n,x,x
O=C(CSc1cccc[n+]1[O-])Nc1c(Br)cc([N+](=O)[O-])cc1Br,n,n,n,x,x
COc1ccc(C(=O)NCCCN(C)CCCNC(=O)c2ccc(OC)cc2)cc1,n,n,u,x,x
COc1ccc(CN2CCC(C(=O)Nc3ccc(Oc4ccccc4)nc3)CC2)cc1F,n,n,n,x,x
CCc1nc2c(OCCn3cccc3)cccn2c1N(C)C(=O)c1ccccc1F,n,n,n,x,x
